# In ChEMBL document CHEMBL3988442, “University of Dundee, Small-Polar-MMV Screening Library” (2021):
# Out of some 38,000 compounds screened, about 1,200 (3.2%) showed an effect of 50% or more. The median lay at about -58%. Only a selection was taken, and strong results are over-represented in it overall.
# Tested on: Plasmodium falciparum
# Experiment: Calibr Malaria Delayed Death Assay SOP
# Format: functional, organism-based
# Set-up: scale not given: in the data most compounds retested in dose-response had high values
# Settings: concentration 4.99e-06 (unit not given; other assays of the set use mol/L)
row,SMILES,Percent Effect [%]
1,N[C@H]1CC[C@@H](Nc2nccc(CCC(F)(F)F)n2)CC1,50.03
2,Cc1cccc(N2CCC(N3CCC4(CCCNC4=O)C3)CC2)c1C (configuration not stated),41
3,CC(C)NC(=O)C1CN(C(=O)Cc2ccccc2)CC12CCOCC2 (configuration not stated),-95.53
4,O=C(CCc1ccccn1)NC1CCCN(C2Cc3ccccc3C2)C1 (configuration not stated),9.867
5,Cc1ccc(N(CC(=O)N2CCCCC2)C(=O)C2CCCO2)cc1 (configuration not stated),-77.19
6,COc1ccc2c(c1)C(NCCc1c(C)noc1C)CCCO2 (configuration not stated),29.88
7,Cc1cc(C)cc(S(=O)(=O)NCC2CNCCOC2)c1 (configuration not stated),6.797
8,O=C(Cc1ccccn1)N1C[C@H]2CN(Cc3ccccn3)C[C@H]2C1,-76.72
9,O=C(Cc1cccc2ccccc12)N1CCC(Nc2cccnn2)CC1,-77.23
10,COc1ccccc1N1CCN(C(=O)CCc2nncn2C)C(C)C1 (configuration not stated),-70.09
11,CCN1CCC(CNC(=O)c2cc(Cl)c[nH]2)CC1,-105.8
12,COc1cc(F)ccc1N1CCN(Cc2nnc(C3CC3)o2)CC1,-5.241
13,c1ccc(OCCCNCc2cccs2)nc1,17.97
14,Cc1csc(NC(=O)C2CCN(Cc3cccc4c3OCCO4)CC2)n1,-33.92
15,Cc1cc(C)c2cc(CNC3CCCCC3)c3nn(C)c(=O)n3c2c1,78.75
16,O=C(Cc1cccc(Cl)c1)N[C@@H]1CCNC[C@H]1O,-79.06
17,CCc1nc(N)nc(N2CCCC3(CCN(C)CC3)CC2)c1C,75.43
18,Cc1ncc(CN(C)CC(O)c2cccc(C(F)(F)F)c2)s1 (configuration not stated),53.4
19,CCCC(C)NCc1cccnc1N1CCN(c2ccccn2)CC1 (configuration not stated),51.12
20,Cn1ncnc1CNC(=O)N(CCCO)C1CCc2ccccc21 (configuration not stated),-16.9
21,CCN(CC)Cc1ccc(C(=O)NC2CCc3cc(Br)ccc32)o1 (configuration not stated),46.2
22,O=C(O)C(F)(F)F.O=C(O)C(F)(F)F.c1csc(CN2CCC3(CC2)CCN(CC2CC2)CC3)n1,31.82

row,SMILES,Percent Effect [%]
1,O=c1[nH]c(CN2CCOC(Cn3cccn3)C2)nc2ccccc12 (configuration not stated),-93.34
2,CCOc1ccc(Br)cc1-c1cc(N)[nH]n1.Cl,-27.86
3,OC(CN1CCC(c2ccn[nH]2)CC1)c1ccc(F)cc1F (configuration not stated),-72.07
4,CNC(=O)CCN(C)CC1(c2ccc(Br)cc2)CC1,86.7
5,CN(C)CCN1CCC(CNCc2c[nH]nc2C(C)(C)C)CC1,-18.94
6,c1ccc2c(c1)CCN(c1nc(-c3ccncc3)nc3c1CCNC3)C2,59.82
7,CSc1ccccc1C(=O)N1C[C@@H](N(C)C)[C@H](c2ccc(C)cc2)C1,-25.73
8,CCOc1cccc(CNC(=O)c2cnn(CC)c2C(F)(F)F)c1,-100.3
9,Cn1ccnc1CN1CCC2(CC1)CN(Cc1cccnc1)C(=O)CO2.O=C(O)C(F)(F)F.O=C(O)C(F)(F)F,-38.55
10,CSc1ccc(CNC2(c3ccc(F)cc3)CCOCC2)cc1,28.49
11,CC(=O)c1cnc(N(C)Cc2cc(C)cc(C)n2)nc1C,10.35
12,O=C(O)C(F)(F)F.c1cnc(NC2COC3(CCN(Cc4cccs4)CC3)C2)nc1 (configuration not stated),-52.55
13,Cc1ccc(C2CN(CCCC#N)CCO2)c(C)c1 (configuration not stated),-121.1
14,Cc1cc(C(=O)Nc2cccn(Cc3ccc(F)cc3)c2=O)on1,-10.66
15,COCCSCC(=O)NCc1ccc(N(C)C)cc1,-84.72
16,Cc1ccc(-c2cnc3n2CCN(C)C32CCN(CC3CC3)CC2)cc1.O=C(O)C(F)(F)F.O=C(O)C(F)(F)F.O=C(O)C(F)(F)F,38.95
17,Cc1ccc(N2CCCC(NCc3cnc(C)s3)C2)nn1 (configuration not stated),-130.3
18,Cc1ccccc1CNc1ccccc1OCC(=O)N1CCOCC1,13.74
19,Cn1nccc1-c1nnn2c1COC(CNCc1nccs1)C2.O=C(O)C(F)(F)F (configuration not stated),-38.88
20,COc1cc(CN2CC(=O)N(c3ccc(C)cc3)CC2C)cc(OC)c1 (configuration not stated),43.44
21,OCCN(CCO)Cc1ccc(Br)c2cccnc12,-31.32
22,COc1ccc(F)c(CN2CCCC(O)(CNCc3ncc[nH]3)C2=O)c1 (configuration not stated),-101.4

row,SMILES,Percent Effect [%]
1,CC(NCc1ccc(OCC(N)=O)cc1)c1ccc(Cl)c(Cl)c1.Cl (configuration not stated),2.26
2,Cc1ccsc1CN(CCCN(C)C)Cc1ccccn1,76.79
3,COCCN1C(=O)[C@H]2CC[C@@H]1CN(S(=O)(=O)c1cccc(Cl)c1)C2,-81.8
4,O=C(Cn1cnnn1)NC(c1ccccc1)c1ccc2c(c1)CCCO2 (configuration not stated),-75.22
5,CN1CCCCCC1C(=O)N1CCCN(c2ccccc2)CC1 (configuration not stated),60.61
6,CN(C)[C@H]1CCCCN(Cc2ccccc2Cn2cccn2)C1,49.71
7,CC(C(=O)Nc1cc(F)ccc1F)N1CCN(Cc2ncc[nH]2)CC1 (configuration not stated),-135.8
8,CCC(CC)CN1CCN(CC(=O)Nc2cccc3nsnc23)CC1,-38.36
9,CN(C)[C@@H]1CCN(c2ncc(F)cn2)[C@H]1Cc1ccccc1.O=C(O)C(F)(F)F.O=C(O)C(F)(F)F,88.46
10,CC(C)CC(=O)NS(=O)(=O)c1ccc2c(c1)OCCCO2,-13.67
11,COCCN1C[C@@H]2[C@@H](OC)CCN(Cc3ccco3)[C@@H]2C1.O=C(O)C(F)(F)F.O=C(O)C(F)(F)F,-1.66
12,CC(NC(=O)N1CCC1)c1ccc(S(N)(=O)=O)cc1 (configuration not stated),-105.8
13,CSCc1noc(CN2CC(Cc3ccccc3)CC2=O)n1 (configuration not stated),-65.09
14,CN(C)CC1(O)CCCN(Cc2ccccc2OCC(=O)N(C)C)C1 (configuration not stated),-89.01
15,Cc1ccc(F)c(S(=O)(=O)N2CCCC2c2ccncc2)c1 (configuration not stated),-74.84
16,Cc1ccc(C)c(OCCN(C)C(=O)CCc2cn[nH]c2)c1,-90.4
17,COCCn1ccnc1C1CCCN(c2cc(OC)nc(N)n2)C1 (configuration not stated),-62.62
18,O=C(CCOc1cccc(F)c1)N1CCCC1Cn1cccn1 (configuration not stated),-132.8
19,CCn1nc(C)c2nc(C(C)C)nc(NCc3ccccn3)c21,36.29
20,CC(=O)NCCN1CCC(c2cccs2)CC1,2.442
21,CC(C)(C(=O)NCC1CCN(Cc2ncc[nH]2)C1)c1ccccc1 (configuration not stated),-18.61
22,Cc1cc(C2CCCN2C(=O)Nc2cn[nH]c2)on1 (configuration not stated),-46.01

row,SMILES,Percent Effect [%]
1,COC(=O)C1CN(Cc2nc(-c3ccccc3)cs2)C[C@@H](C)O1 (some centres not stated),-63.3
2,COc1c(C)cnc(CN2CCn3c(nnc3C(C)C)C2)c1C,-75.36
3,CC1(C)COCCN1C(=O)c1ccc(Cn2cncn2)cc1,-28.18
4,CCOCC1CCN(C(=O)Nc2ccc3c(c2)CCCO3)C1 (configuration not stated),-56.87
5,COC(=O)CCC(=O)N1CCC2(CN(Cc3ccccc3)C2)C1,-61.64
6,Cc1cnc(C)c(N2CCCC(CO)(Cc3cccc(Cl)c3)C2)n1 (configuration not stated),-85.57
7,O=C(NCC1(O)CCC1)c1cccc(-n2cccn2)c1,-36.51
8,CN1CCN(Cc2ccccc2CNC(=O)c2ccc(Cl)cc2F)CC1,76.33
9,Cc1cc(-n2cccn2)ccc1CN1C[C@@H](CN(C)C)[C@@H](CO)C1,52.18
10,O=C1COc2cc(C(=O)NS(=O)(=O)c3ccc(F)cc3)ccc2N1,-21.19
11,CC(=O)N(C)Cc1cccc(NC(=O)c2cnn(C)c2C)c1,-25.31
12,CN(Cc1ccco1)[C@@H]1CN(Cc2cccnc2)C[C@@H]2CCCO[C@@H]21.O=C(O)C(F)(F)F.O=C(O)C(F)(F)F.O=C(O)C(F)(F)F,27.09
13,Fc1cccc(OC2CCN(CCn3cc4ccccc4n3)CC2)c1,-79.08
14,CC(C)(C)c1nc(CN(Cc2ccccc2Cl)C2CCCC2)no1,-109.5
15,Cn1cc(CN2C[C@@H]3CCC[C@@H](OCc4cccnc4)[C@@H]3C2)cn1,-83.15
16,CCNC(=O)NC(=O)CNc1cccc(C(=O)c2ccccc2)c1,-85.13
17,O=C(NCC(O)CO)Nc1cc(Br)ccc1F (configuration not stated),-140
18,CN(C)c1ncccc1CNc1snc(Cl)c1C#N,-8.92
19,Cc1ccc(CN2CCC3(CC2)CC3CN(C)Cc2cccnc2)o1.O=C(O)C(F)(F)F.O=C(O)C(F)(F)F.O=C(O)C(F)(F)F (configuration not stated),69.86
20,CN(C)C(=O)N1CCC2(CCCN(c3ncccn3)C2)C1.O=C(O)C(F)(F)F (configuration not stated),-156.2
21,N#Cc1ccc(CNC(=O)NC2CCN(c3ncccn3)CC2)cc1,-82.81
22,CC1c2ccsc2CCN1Cc1cc2c(cc1O)OCO2 (configuration not stated),25.38

row,SMILES,Percent Effect [%]
1,Cc1ccc(-c2cc(CNc3ncnc4c3CCNCC4)no2)cc1,62.41
2,Cc1cc(CS(=O)(=O)NC2CCCCC2)on1,-56.68
3,CCS(=O)(=O)N1CCC(Oc2ccc(C#N)cc2)CC1,-74.03
4,Cc1cccc(NC(=O)c2ccc(OCc3nnnn3C)cc2)n1,-114.2
5,O=C(c1cccc2c1OCO2)N1CCCC(n2ccnc2)C1 (configuration not stated),-40.58
6,Cc1ccc(CNC(=O)CN2CCN(CCO)CC2)s1,-40.21
7,COc1ccccc1N1CCC(CNCc2cccc(OC)c2OC)C1 (configuration not stated),55.95
8,COC(=O)c1cc(OC)c(OC)cc1NCc1c(C)noc1C,-119.4
9,CCN(CC)S(=O)(=O)CC(=O)N1CCc2ccc(F)cc21,-118.6
10,Cc1cccc(C(C)NCC2CCS(=O)(=O)CC2)c1 (configuration not stated),7.654
11,CN1CCN(CC(NCc2cccc(O)c2)c2ccccc2)CC1 (configuration not stated),-102.1
12,CC(C)C(CNCc1cccc2c1OCO2)N1CCOCC1 (configuration not stated),75.82
13,CS(=O)(=O)CCCNCc1c(Cl)cccc1N1CCCC1,71.32
14,CCn1cc(NC(=O)C2CCN(Cc3ccccc3)CC2)cn1,-64.73
15,Cc1cc(CN2CCN(c3ccnc(-c4ccccc4)n3)CC2)no1,-117.2
16,Cc1cc(CNc2cncc(C(=O)N(C)C)n2)c2[nH]c(C)c(C)c2c1,-64.7
17,COc1cccn(CC(=O)N(C)Cc2ccoc2)c1=O,-45.98
18,COCc1cc(O)nc(C2CCCN(Cc3cccc(OC)c3)C2)n1 (configuration not stated),-102.5
19,Cc1[nH]c2c(F)cccc2c1CC(=O)NC1CCCCNC1=O (configuration not stated),-28.67
